Data reported in PubChem BioAssay (NCATS).
Records with an inconclusive call do not appear. Activity calls are given as the source filed them. Calls follow the shape of the dose curve; as a rule, active = well fitted curve in the direction sought with a large enough effect; inconclusive = small, poorly fitted or top-dose-only effect, or another doubt; inactive = no such curve, though single readings can be large; an effect the other way counts as inactive or inconclusive.

Key:
[1] = qHTS of pediatric cancer cell lines to identify multiple opportunities for drug repurposing: Primary screen for NB1643 cells (AID 1347099); also: nearly all actives have a fitted effect of over 50% in size; also: potency is read from the fitted curve at half-maximal effect
Procedure, shortened: (§1)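 Plated cells (500-1,000 per well, growth media) were allowed to settle for 5 hours, treated with compound dilutions for 48 hours, then lysed with CellTiter-Glo for 15 min at room temperature before luminescence reading.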

[2] = qHTS of pediatric cancer cell lines to identify multiple opportunities for drug repurposing: Primary screen for LAN-5 cells (AID 1347100); also: potency is read from the fitted curve at half-maximal effect
Procedure, shortened: (§2)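 Cells (500-1,000/well) rested 5 h, then received compounds for 48 h; metabolically active cells were measured by CellTiter-Glo luminescence. Final concentrations spanned up to 46 µM (MIPE, 11-point) or 0.59 nM-46 µM (NPC, 8-point) in primary screens, 11-point in follow-ups.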

[3] = qHTS of pediatric cancer cell lines to identify multiple opportunities for drug repurposing: Primary screen for BT-12 cells (AID 1347101); also: nearly all actives have a fitted effect of over 25% in size; also: potency is read from the fitted curve at half-maximal effect
Procedure, shortened: as §2

[4] = qHTS of pediatric cancer cell lines to identify multiple opportunities for drug repurposing: Primary screen for MG 63 (6-TG R) cells (AID 1347105); also: nearly all actives have a fitted effect of over 50% in size
Procedure, shortened: as §1

[5] = qHTS of pediatric cancer cell lines to identify multiple opportunities for drug repurposing: Primary screen for control Hh wild type fibroblast cells (AID 1347106);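 also: series mostly up to about 46 µM; a drop in luminescence marks cytotoxicity and a rise apparent proliferation; nearly all actives have a fitted effect of over 55% in size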
Procedure, shortened: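 Viability after 48 h compound treatment at 37C, 500-1,000 cells/well, read as ATP luminescence with CellTiter-Glo. Primary screens used 11-point (MIPE, 0.78 nM-46 µM) or 8-point (NPC, 0.59 nM-46 µM) final concentrations; follow-up screens used 11-point dilutions.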

[6] = qHTS of pediatric cancer cell lines to identify multiple opportunities for drug repurposing: Primary screen for Rh30 cells (AID 1347107); also: nearly all actives have a fitted effect of over 75% in size; also: potency is read from the fitted curve at half-maximal effect
Procedure, shortened: as §2

[7] = qHTS of pediatric cancer cell lines to identify multiple opportunities for drug repurposing: Primary screen for Rh18 cells (AID 1347102); also: nearly all actives have a fitted effect of over 65% in size; also: potency is read from the fitted curve at half-maximal effect
Procedure, shortened: as §2

[8] = qHTS of pediatric cancer cell lines to identify multiple opportunities for drug repurposing: Primary screen for OHS-50 cells (AID 1347103); also: nearly all actives have a fitted effect of over 40% in size; also: potency is read from the fitted curve at half-maximal effect
Procedure, shortened: as §2

[9] = qHTS of pediatric cancer cell lines to identify multiple opportunities for drug repurposing: Primary screen for RD cells (AID 1347104); also: nearly all actives have a fitted effect of over 55% in size; also: potency is read from the fitted curve at half-maximal effect
Procedure, shortened: as §1

[10] = qHTS of pediatric cancer cell lines to identify multiple opportunities for drug repurposing: Primary screen for Rh41 cells (AID 1347108); also: nearly all actives have a fitted effect of over 70% in size; also: potency is read from the fitted curve at half-maximal effect
Procedure, shortened: as §1

Measured: Potency

CC(C)(F)C[C@H](N[C@@H](c1ccc(-c2ccc(S(C)(=O)=O)cc2)cc1)C(F)(F)F)C(=O)NC1(C#N)CC1
inactive: [1] | [2] | [3] | [4] | [5] | [6]

CC(C)CN(C[C@H](O)[C@H](Cc1ccccc1)NC(=O)O[C@H]1CCOC1)S(=O)(=O)c1ccc(N)cc1
inactive: [1] | [2] | [7]

C[C@@H]1O[C@@H](O[C@H]2CC[C@@]3(C)[C@H](CC[C@@H]4[C@H]3C[C@@H](O)[C@]3(C)[C@@H](C5=CC(=O)OC5)CC[C@]43O)C2)C[C@H](O)[C@@H]1O[C@H]1C[C@H](O)[C@H](O[C@H]2C[C@H](O)[C@@H](O)[C@@H](C)O2)[C@H](C)O1 (stereo in doubt)
active: [1] 0.429 µM | [2] 0.241 µM | [3] 0.14 µM | [8] 0.14 µM | [9] 0.121 µM | [10] 0.171 µM

CN1N=C(N)c2cn([C@@H]3O[C@H](COP(=O)(O)O)[C@@H](O)[C@@H]3O)c3ncnc1c23
active: [1] 16.6 µM | [2] 0.166 µM | [7] 9.35 µM | [8] 0.193 µM | [10] 2.35 µM

CC(=O)OCC(=O)[C@@]1(O)CC[C@H]2[C@@H]3CCC4=CC(=O)C=C[C@]4(C)[C@@H]3[C@@H](O)C[C@@]21C
inactive: [1] | [2] | [7] | [9] | [5] | [6]

O=c1[nH]c(=O)n([C@H]2C[C@@H](O)[C@@H](CO)O2)cc1I
not listed: [3]
inactive: all other assays above

O=C1NC(=O)C(=Cc2ccc(-c3ccc(F)cc3O)o2)S1
active: [8] 1.72 µM
inactive: [1] | [2] | [7] | [5] | [10]

CO[C@H]1/C=C\O[C@@]2(C)Oc3c(C)c(O)c4c(O)c(c(C=NN5CCN(C6CCCC6)CC5)c(O)c4c3C2=O)NC(=O)C(C)=CC=C[C@H](C)[C@H](O)[C@@H](C)[C@@H](O)[C@@H](C)[C@H](OC(C)=O)[C@H]1C
active: [1] 0.0105 µM | [2] 0.001 µM | [3] 0.137 µM | [8] 0.193 µM | [9] 0.209 µM | [10] 0.148 µM

CC1=C(CC(=O)O)c2cc(F)ccc2C1=Cc1ccc(S(C)=O)cc1 (centres undefined)
inactive: [3] | [6]
active: [1] 7.43 µM | [2] 26.4 µM

Cc1cccc2c1CC[C@H](CN1CCC(c3c(Cl)cccc3Cl)CC1)C[C@@H]2O
active: [2] 18.7 µM | [8] 5.44 µM | [9] 33.2 µM
not listed: [3] | [10]
inactive: all other assays above

CC(C)Oc1cc(Nc2nc(N[C@@H](C)c3ccc(F)cn3)ncc2Cl)[nH]n1
active: [1] 1.48 µM | [2] 2.35 µM | [7] 5.26 µM | [8] 21.7 µM | [9] 13.2 µM | [6] 8.33 µM | [10] 5.26 µM
inactive: [5]

Cc1nc2c([nH]1)CCN(C(=O)c1ccc(NC(=O)c3ccccc3-c3ccccc3)cc1)c1ccccc1-2
not listed: [3] | [8]
inactive: all other assays above

NC(=O)c1noc([C@H](CCCC2CCCCC2)CC(=O)NO)n1
inactive: [5]
active: [1] 18.7 µM | [2] 14.8 µM | [7] 13.2 µM | [8] 7.69 µM | [6] 18.7 µM | [10] 14.8 µM

Cc1ccc(NC(=O)c2cccc(N(C)C)c2)cc1NC(=O)c1ccc(O)cc1
inactive: [7] | [8] | [5]
active: [1] 0.332 µM | [2] 2.96 µM | [9] 2.64 µM | [10] 2.96 µM

CN1CCN2c3ncccc3Cc3ccccc3C2C1 (centres undefined)
not listed: [4] | [7]
inactive: all other assays above

CC1CNc2c(cccc2S(=O)(=O)N[C@@H](CCCN=C(N)N)C(=O)N2CC[C@@H](C)C[C@@H]2C(=O)O)C1 (some centres undefined)
active: [1] 5.26 µM | [2] 9.35 µM
inactive: [7] | [8] | [4] | [6] | [10]

COc1ccc(-c2cc3nccn3c(Nc3ncccc3C(N)=O)n2)cc1OC
inactive: [7] | [4] | [5]
active: [1] 2.35 µM | [2] 1.48 µM | [8] 1.93 µM | [10] 2.35 µM

CN(C)CC[C@H](CSc1ccccc1)Nc1ccc(S(=O)(=O)NC(=O)c2ccc(N3CCN(Cc4ccccc4-c4ccc(Cl)cc4)CC3)cc2)cc1[N+](=O)[O-]
active: [1] 0.0187 µM | [2] 0.0209 µM | [7] 0.187 µM | [8] 6.85 µM | [9] 5.9 µM | [6] 11.8 µM | [10] 11.8 µM
inactive: [5]

C=C1c2cccc(O)c2C(O)=C2C(=O)[C@@]3(O)C(O)=C(C(N)=O)C(=O)[C@@H](N(C)C)[C@@H]3[C@@H](O)[C@H]12
active: [1] 23.5 µM | [2] 13.2 µM
inactive: [7] | [8] | [9] | [4] | [5]

COc1ccc(CCC(=O)Nc2nc3ccc(Cl)cc3s2)cc1OC
inactive: [2] | [3] | [9] | [4] | [5]
active: [1] 5.26 µM

CCNC(=O)c1noc(-c2cc(C(C)C)c(O)cc2O)c1-c1ccc(CN2CCOCC2)cc1
active: [1] 0.105 µM | [2] 0.105 µM | [7] 0.0935 µM | [8] 0.153 µM | [9] 0.235 µM | [10] 0.148 µM

CSc1cccc(Nc2ncc3cc(-c4c(Cl)cccc4Cl)c(=O)n(C)c3n2)c1
active: [1] 0.209 µM | [2] 0.372 µM | [10] 0.743 µM
inactive: [3] | [5] | [6]
